Hits are enriched below; roughly 1.4% of the tested compounds scored in any of these assays.
BJeLR lethal = BJeLR cell viability loss. BJeLR (HRASV12) viability, CellTiter-Glo ATP luminescence, 48 h. 0.17% of 300,000 active. inhibition, % (concentration not given with the values); in the data active = inhibition above about 50%
Sa ugtP lethal = kills S. aureus RN4220 lacking UgtP. S. aureus RN4220 ugtP deletion, OD600 growth, 16 h. growth inhibition, % (test concentration not listed). 0.54% of 330,000 active. AID 1259309; in the data active = growth inhibition above about 68%;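 note: plate controls were untreated wells for no effect and antibiotic for full effect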
RN4220 kill = S. aureus RN4220 growth inhibition; 0.33% of 330,000 active; OD600, 16 h; inhibition, % (no concentration beside the values); AID 1259311; in the data active = inhibition above about 85%;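 note: plate controls were untreated cells for no effect and reference antibiotic for full effect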
PfHsp40 rescue = compounds rescuing yeast from Plasmodium falciparum HSP40 toxicity. S. cerevisiae expressing PfHsp40, growth rescue, ATP luminescence. growth rescue, % at 12.5 µM. 0.68% of 340,000 active; in the data active = growth rescue above about 28%, passing the limit was not always enough;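 note: yeast W303a lacking pdr1 and pdr3 grown in galactose medium; growth measured after three days at 30 °C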
Y pestis TopoI = Y. pestis Topo-I inhibition via cleavage products | Y. pestis Topo-I cleavage product accumulation, plate reader | activity, % at 10 µM | 0.064% of 360,000 active | AID 504884; in the data active = activity above about 50%, passing the limit was not always enough
PrP UTR inh = inhibition of PrP 5' UTR reporter expression; cell-based PrP 5' UTR mRNA reporter, plate reader; inhibition, % (no concentration beside the values); 0.35% of 340,000 active; AID 488862; in the data active = inhibition above about 52%; note: 0 = median of the neutral control wells
Starred values were filed as active, the others as inactive.

Results for O=C(O)C1=NN(c2ccccc2)C(=O)C1 ?
BJeLR lethal: 9.4; Sa ugtP lethal: -3.7; RN4220 kill: -4.6; PfHsp40 rescue: 6.5; Y pestis TopoI: 2.8; PrP UTR inh: -30.7

How did CCCOc1ccc(C(=O)NNC(=S)NC(C)=O)cc1 do in these assays?
BJeLR lethal: 4.7; Sa ugtP lethal: 29.3; RN4220 kill: 59.8; PfHsp40 rescue: 52.4*; Y pestis TopoI: 5.4; PrP UTR inh: 4.6

Results for N#CC(C#N)=NNc1ccc(-n2ccc(C(F)(F)F)n2)cc1 ?
BJeLR lethal: 59.0*; PfHsp40 rescue: 186.0*; Y pestis TopoI: -7.7; PrP UTR inh: -9.4

Results for O=C(Nc1ccc(N2CCOCC2)c(Cl)c1)c1ccc([N+](=O)[O-])o1 ?
BJeLR lethal: -15.7; Sa ugtP lethal: 96.4*; RN4220 kill: 64.9; PfHsp40 rescue: 7.5; Y pestis TopoI: 1.2; PrP UTR inh: -27.4

How did O=C(O)c1cc[c]([Hg][Cl])cc1 do in these assays?
PfHsp40 rescue: 575.3*; Y pestis TopoI: -4.1; PrP UTR inh: -13.0

How did NC(=O)C1CC2(CC(c3cccc(NC(=O)C4CCC(=O)N4)c3)=NO2)CN1C(=O)c1ccccc1 (stereo not drawn) do in these assays?
Sa ugtP lethal: 3.3; RN4220 kill: 3.8

Results for NNC(=O)c1ccc2nc(-c3ccc(Br)cc3)cn2c1 ?
BJeLR lethal: -3.6; PfHsp40 rescue: 71.1*; Y pestis TopoI: -12.2; PrP UTR inh: -49.0

What do the screens show for `CCOC(=O)c1cnc(-c2ccccc2)nc1Oc1ccccc1`?
BJeLR lethal: 4.2; Sa ugtP lethal: 86.0*; RN4220 kill: -5.8; PfHsp40 rescue: -0.4; Y pestis TopoI: 37.1; PrP UTR inh: -15.8

How did CC(C)c1nc(CN(C)C(=O)NC(C(=O)NC(Cc2ccccc2)CC(O)C(Cc2ccccc2)NC(=O)OCc2cncs2)C(C)C)cs1 (stereo not drawn) do in these assays?
Sa ugtP lethal: -6.9; RN4220 kill: 4.8

Results for O=c1cc(-c2ccccc2Cl)oc2ccc([N+](=O)[O-])c(O)c12 ?
BJeLR lethal: 11.0; Sa ugtP lethal: 99.7*; RN4220 kill: 99.1*; PfHsp40 rescue: 7.6; Y pestis TopoI: 0.8; PrP UTR inh: -13.9

Results for CC=C(C)C(=O)NCCN1C2=NCC(Cc3ccccc3)N2CC1Cc1ccc(OC)cc1 (stereo not drawn) ?
Sa ugtP lethal: -1.7; RN4220 kill: 2.8

Results for CC1Oc2ccccc2C=C1C1C(=C(O)c2ccccc2)C(=O)C(=O)N1CCCN(C)C (stereo not drawn) ?
Sa ugtP lethal: 1.5; RN4220 kill: 3.4

What do the screens show for `CCOC(=O)c1c(C)[nH]c(C(=O)NN=Cc2ccccc2O)c1C`?
Sa ugtP lethal: -0.2; RN4220 kill: 7.2

Results for CCn1cc(C(=O)O)c(=O)c2cc(F)c(N3CCN(S(=O)(=O)c4ccc(NC(C)=O)cc4)CC3)cc21 ?
BJeLR lethal: -3.8; Sa ugtP lethal: 99.0*; RN4220 kill: 99.2*; PfHsp40 rescue: 2.6; Y pestis TopoI: 11.1; PrP UTR inh: -16.3

How did O=C(CC1C(=O)N(CCc2ccccc2)CC1Cc1ccccc1)Nc1ccccc1 (stereo not drawn) do in these assays?
Sa ugtP lethal: -1.7; RN4220 kill: 2.7

Results for CN1c2ccsc2C(=NNc2ccccc2)CS1(=O)=O ?
Sa ugtP lethal: 96.3*; RN4220 kill: 82.7

Results for ClCCN(CCCl)c1ccc(C=NNc2ncccn2)cc1 ?
Sa ugtP lethal: -0.1; RN4220 kill: 2.8; PfHsp40 rescue: 35.3*; Y pestis TopoI: 3.1; PrP UTR inh: -48.8

How did O=C(Oc1cc(=O)oc2c1c(=O)n1c3c(cccc23)CC1)c1ccccc1 do in these assays?
BJeLR lethal: -8.7; Sa ugtP lethal: 82.1*; RN4220 kill: 34.0; PfHsp40 rescue: -0.3; Y pestis TopoI: 3.6; PrP UTR inh: -22.6

Results for O=C(C1CCC1)N1CCc2cc(S(=O)(=O)N3CCN(c4ccccn4)CC3)ccc21 ?
BJeLR lethal: 1.6; Sa ugtP lethal: 2.6; RN4220 kill: -2.1; PfHsp40 rescue: 0.7; Y pestis TopoI: 55.0*; PrP UTR inh: -19.8

Results for COc1ccc(C2C=CCN(C(=O)CC(C)(C)C)CC(=O)N2Cc2ccc(F)cc2)cc1 (stereo not drawn) ?
Sa ugtP lethal: -4.9; RN4220 kill: 8.2

Results for COC(=O)c1sc(C(C)(C)C)cc1CS(=O)(=O)c1ccc(Cl)cc1 ?
BJeLR lethal: 3.3; Sa ugtP lethal: 7.4; RN4220 kill: 5.3; PfHsp40 rescue: 1.0; Y pestis TopoI: 8.1; PrP UTR inh: -3.8

How did N#CSCC(=O)c1cccc2ccccc12 do in these assays?
Sa ugtP lethal: -1.5; RN4220 kill: 7.2; PfHsp40 rescue: 146.2*; Y pestis TopoI: -1.0; PrP UTR inh: -9.7

What do the screens show for `COc1ccc(NC(=O)c2nc[nH]c2C(=O)N[C@@H](CC(C)C)C(=O)OC(C)(C)C)cc1`?
BJeLR lethal: -2.0; PfHsp40 rescue: 27.4*; Y pestis TopoI: 6.0; PrP UTR inh: -6.6

What do the screens show for `N#Cc1ccc(-c2ccc(C3Nc4ccccc4C(=O)N3O)o2)cc1` (stereo not drawn)?
Sa ugtP lethal: 16.3; RN4220 kill: 6.1; PfHsp40 rescue: 11.8; Y pestis TopoI: -1.0; PrP UTR inh: 0.4

How did N#Cc1ncc(N=Cc2ccc(N(CCCl)CCCl)cc2)s1 do in these assays?
Sa ugtP lethal: 2.5; RN4220 kill: 3.4; PfHsp40 rescue: -0.1; Y pestis TopoI: -9.2; PrP UTR inh: -9.6

What do the screens show for `CCOc1cc(/C=C\[N+](=O)[O-])ccc1OCC(=O)N1CCOCC1`?
BJeLR lethal: 9.2; Sa ugtP lethal: -7.9; RN4220 kill: 3.9; PfHsp40 rescue: 34.9*; Y pestis TopoI: 17.0; PrP UTR inh: -3.0

How did C=C(C)C(=O)Nc1cccc(C2=NOC3(C2)CC(C(N)=O)N(C(=O)C=CC)C3)c1 (stereo not drawn) do in these assays?
Sa ugtP lethal: -3.9; RN4220 kill: 1.6

Results for COc1ccc(C=C(C#N)C(=O)Nc2cccc(C)c2C)cc1C(=O)O ?
Sa ugtP lethal: 1.1; RN4220 kill: 4.6

What do the screens show for `CC(NC(=O)c1nc[nH]c1C(=O)NCCCCCNC(=O)OC(C)(C)C)C(=O)OCc1ccccc1` (stereo not drawn)?
Sa ugtP lethal: 5.6; RN4220 kill: 10.8

How did CC1CN(C(C)CO)C(=O)c2cc(NS(=O)(=O)c3cccs3)ccc2OC1CN(C)Cc1ccc(C(F)(F)F)cc1 (stereo not drawn) do in these assays?
Sa ugtP lethal: -15.0; RN4220 kill: 1.0

What do the screens show for `CCOC(=O)C1C2COc3ccc(OC)cc3C2N2C(=O)CN(Cc3ccc(F)cc3)C(=O)[C@@]12C` (stereo partly drawn)?
Sa ugtP lethal: -6.0; RN4220 kill: 0.4

Results for CC1CCCN(Cc2c(C(=O)N3CCc4ccccc4C3)nc3ccc(Cl)cn23)C1 (stereo not drawn) ?
BJeLR lethal: -12.5; Sa ugtP lethal: 8.1; RN4220 kill: 3.0; PfHsp40 rescue: 54.7*; Y pestis TopoI: 37.8; PrP UTR inh: -8.0

Screening data from PubChem BioAssay.
